In the library only some 7.8% were active in any assay of this set; here they are far more common.
Lassa entry inh: qHTS for Inhibitors of binding or entry into cells for Lassa Virus; Potency, µM (highest dose often 37.9 µM), for the others: at the highest dose activity change, negative = inhibition, most hits filed as inhibitors; Lassa virus pseudotype entry inhibition, cell reporter; actives 1.2% (n = 300,000); calls by dose curve; tested in HEK293 cells; further: potency means the concentration at half of the fitted maximal effect; nearly all actives have a fitted effect of over 50% in size
HCMV antiviral: qHTS Assay for inhibitors of the human cytomegalovirus (HCMV); HFF cells, HCMV-luciferase reporter, 72 h; stronger effect = lower value; activity change, negative = inhibition, % at 57.5 µM; actives 4.5% (n = 410,000); AID 1259415, 2018; in the data active means activity change below about -60%; inconclusive means no clear call, values can overlap the other calls; inactive means above about -39%
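Screen run at 2 compound doses on HFFs infected with reporter HCMV, MOI 1 PFU/cell. Luciferase activity from cell lysates at 72 h post infection gave inhibition relative to buffer-only and Salinomycin wells.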
Marburg entry inh: qHTS for inhibitors of binding or entry into cells for Marburg Virus; actives 1.8% (n = 300,000); AID 540276, 2011; Potency, µM (highest dose often 37.8 µM), without a hit: top-dose activity change, negative = inhibition, actives largely listed as inhibitors; Marburg virus pseudotyped entry inhibition, cell reporter; calls by dose curve; tested in HEK293 cells; further: potency means the concentration at half of the fitted maximal effect
HCV inh: qHTS Assay for Inhibitors of Hepatitis C Virus (HCV); Huh7.5.1 HCVcc-Cre infection, luciferase reporter, 44 h; Potency, µM (titrated, usually from 41.8 µM), for the others: top-dose activity change, negative = inhibition, actives largely listed as inhibitors; actives 3.4% (n = 340,000); AID 651820, 2012; active means well fitted inhibition curve with a large enough effect; inconclusive means small, poorly fitted or top-dose-only effect, or another doubt; inactive means no such curve, though single readings can be large or run the other way; further: potency means the concentration at half of the fitted maximal effect
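Whole-lifecycle infectious HCVcc-Cre system; cells 1,000/well, compound then virus (~0.5 moi) added 4 h after plating, 44 h culture. Luciferase read 15 sec following 15 min substrate incubation, room temp.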
VACV Venus inh: qHTS for Stage-Specific Inhibitors of Vaccinia Orthopoxvirus: Venus Reporter Primary qHTS. Vaccinia virus Venus reporter expression, fluorescence. Potency, µM (top dose mostly 36.5 µM), inactives show top-dose activity change, negative = inhibition, actives largely listed as inhibitors. actives 0.46% (n = 330,000); calls by dose curve; tested in A549 cells; further: potency means the concentration at half of the fitted maximal effect; nearly all actives have a fitted effect of over 30% in size
Vaccinia mCherry: qHTS for Stage-Specific Inhibitors of Vaccinia Orthopoxvirus: mCherry Reporter Primary qHTS | Vaccinia virus mCherry reporter infection, fluorescence | Potency, µM (series often up to 36.5 µM), for inactives: top-dose activity change, negative = inhibition, actives largely listed as inhibitors | actives 0.63% (n = 310,000) | AID 720579, 2013; calls by dose curve; tested in A549 cells; further: potency means the concentration at half of the fitted maximal effect; nearly all actives have a fitted effect of over 35% in size
* hit, by the source's call; i = inactive; ? = inconclusive; . = not tested or not shown; + = active, no number; [ ] = remark or other dose. On the % scale 0 is the no-effect control and ±100 the full control effect.

SMILES	Lassa entry inh	HCMV antiviral	Marburg entry inh	HCV inh	VACV Venus inh	Vaccinia mCherry
Cc1ccccc1NCC(=O)Nc1cc(S(=O)(=O)N2CCCCC2)ccc1C	.	-17	.	-30%	.	.
CCCCc1c(-c2cccc(F)c2)ncn1CCc1ccccc1OC	.	-61*	.	.	?	-4%
COc1ccc(-n2nc3c(N4CCC(C(=O)N5CCCCCC5)CC4)nnc(C)c3c2C)cc1	.	-33	.	11µM*	.	.
Cc1ccc(C)c(NS(=O)(=O)c2cc(C(=O)NCc3ccncc3)ccc2C)c1	-6%	-69*	?	?	-9%	-23%
N#Cc1ccc(CSc2nnc(-c3ccncc3)o2)cc1	-25%[46.1 µM]	?	0%[46.1 µM]	-18%	?	-26%
O=C1NC(=O)c2cc(NC(=O)c3cccc4ccccc34)ccc21	.	-85*	.	12%	-18%	7%
O=C(NNC1=C(C(=O)C(F)(F)F)CCC1)c1ccccc1O	-10%	55	-21%	32%	-28%	-21%[1.46 µM]
CC(=O)c1cccc(-c2ccnc3c2CC(C(=O)NCCc2ccccc2)O3)c1 (stereo not given)	.	-17	.	.	-22%	?
C=C(C)COc1ccc(-c2ncncc2-c2ccccc2)c(O)c1	0%[46.1 µM]	-40	-2%[46.1 µM]	-19%	-9%	-12%
O=C(c1cc(-c2ccc(Cl)cc2Cl)on1)N1CCCC1	3.5µM*	-20	?	-5%	2%	34%
O=C(CCCN1C(=O)S/C(=C\c2ccccc2)C1=O)NNC(=O)c1ccccc1O	?	-83*	1.8µM*	?	-7%	-3%
CC(C)N1C(=O)CC[C@@H](S(=O)(=O)c2ccccc2)[C@@H]1/C=C/c1ccccc1	.	23	.	.	.	.
Cc1cc(C)nc(Sc2ccc3nnnn3n2)n1	26%	-37	14%	7%	3.5µM*	0.5µM*
O=C(NCc1ccccc1Cl)c1c2c(nc3ccccc13)C(=O)N(C1CCCCC1)C2	-7%[46.1 µM]	12	.	.	-18%	-2%
C[C@H]1[C@H](O)[C@@H](N=[N+]=[N-])CCO[C@H]1c1ccccc1	.	.	-12%[14.2 µM]	.	.	.
CCn1nc(C)cc1-c1nnc(Sc2ncc([N+](=O)[O-])s2)n1C	.	-96*	.	3.5µM*	.	.
Cc1cccc(Nc2nc(N)nc(CSc3nccc(C)n3)n2)c1	0%	33	?	-3%	-17%	-20%
CCOc1ccccc1Nc1nnc(SC(C)C(=O)Nc2nc(-c3ccccc3)cs2)s1 (stereo not given)	6.3µM*	-34	3.5µM*	?	8%	-18%
O=C(CCC(=O)NC1CCCCC1)NCc1ccc(F)cc1	.	-3	.	10%	.	.
Cc1ccc(-n2nnc(C(=O)Nc3cc(F)ccc3F)c2C)cc1F	?	83	1%[46.1 µM]	.	-22%	-22%
Cc1ccc(Nc2cc(C(=O)NCCCN3CCOCC3)c3ccccc3n2)cc1C	.	-10	.	22µM*	-8%[7.34 µM]	-6%[7.34 µM]
NS(=O)(=O)c1ccc(N=Nc2c(O)[nH]c3ccc(C(=O)NCCCn4ccnc4)cc23)cc1	3.1µM*	.	.	.	.	.
O=C(CCC1N=C2c3ccccc3N=C(SCc3cccc(F)c3)N2C1=O)NCc1ccc(F)cc1 (stereo not given)	-9%[46.1 µM]	-4	.	.	?	?
CCC(=O)NC(=S)Nc1ccc(NC(=O)c2ccc(OC)cc2)cc1	-6%	-21	-29%	-27%	0%	-12%
CC(C)(C)C1CCN2CCCC(c3ccccc3)(C1)C2=O (stereo not given)	.	-12	.	.	9%	3%
SMILES	Lassa entry inh	HCMV antiviral	Marburg entry inh	HCV inh	VACV Venus inh	Vaccinia mCherry
CN1CCCN(C(=O)[C@@H]2C[C@@H](Sc3nc4ccccc4[nH]3)CN2Cc2ccc(-c3ccccc3)cc2)CC1	.	.	.	.	-14%	-19%
COc1ccc2cc(Br)ccc2c1CC(=O)N(C)C	.	-11	-3%[46.1 µM]	-18%	-7%	-6%
CCc1nnc2n1N(C(C)=O)C(c1ccc(C(C)(C)C)cc1)=C(C(C)=O)S2	11µM*	-98*	.	.	?	?
Cc1cccc(C)c1NC(=O)C1(C)CCc2nc3ccccc3n21 (stereo not given)	.	-13	.	.	.	.
Nc1ccccc1C(=O)NNC1=C(C(=O)C(F)(F)F)CCC1	-21%	-85*	6%[46.1 µM]	?	-5%[7.34 µM]	-23%[7.34 µM]
Cc1nn(C)c(C)c1NC(=O)CCCSc1nc(-c2ccco2)cc(C(F)(F)F)n1	-16%	?	?	2.2µM*	?	.
NC(=O)NC(=O)CC1S/C(=N/N=C/c2ccccc2)NC1=O (stereo not given)	10%[46.1 µM]	2	0%[46.1 µM]	9%	-12%	i
O=C(NC1CCCCCC1)c1ccc2c(c1)sc1nc(-c3ccccc3)cn12	8%[46.1 µM]	.	.	.	-19%	-20%
Cc1cc(N=Cc2c(O)n(-c3ccc(C)c(C)c3)c(=O)c3ccccc23)no1	-15%	-64*	4%	-12%	.	.
Cc1ccc(NC(=O)C2CCCN(S(=O)(=O)c3cccc4nsnc34)C2)cc1C (stereo not given)	10%[46.1 µM]	-12	-20%[46.1 µM]	.	-5%	-18%
O=C(CP(=O)(c1ccccc1)c1ccccc1)N/N=C/c1cc(Br)cc(Br)c1O	2.8µM*	?	?	?	-4%	-10%
CCOc1cc(C(=O)Nc2ccc3nc(N4CCN(C)CC4)cc(C)c3c2)cc(OCC)c1OCC	-20%[46.1 µM]	-66*	5.6µM*	.	-23%	i
CCc1ccccc1NC(=O)Cn1c(-c2nonc2N)nc2ccccc21	2%[46.1 µM]	60	22%[46.1 µM]	.	3%	6%
CCOc1ccc(NC(=O)CN(c2ccc(CC)cc2)S(=O)(=O)c2c(C)noc2C)cc1	-10%[46.1 µM]	-7	.	.	-16%	-16%
Cc1ccc2sc3ccc(NC(=O)c4ccccc4Cl)cc3c(=O)c2c1	1%	-89*	?	8.9µM*	.	.
O=C(NC1CCCCCC1)C1CCC(CNS(=O)(=O)c2cccc3cccnc23)CC1 (stereo not given)	.	.	.	.	-8%	-16%
CCCCCn1c(=O)[nH]c2cc(C(=O)NCCCN3CCCCC3)ccc2c1=O	-25%	30	?	10µM*	.	.
Cc1cc2c(cc1C)CSC(c1ccc(O)cc1)SC2	?	-15	-1%	1%	-8%	-22%
CC1Sc2ccc(S(=O)(=O)NCCc3ccccc3)cc2NC1=O (stereo not given)	.	+	.	-10%	.	.
